Test results: the supplement of paper PMC6658780
Structures can show the parent of a compound that is named as a salt. ± gives the standard deviation of the averaged measurements.

What follows are molecules tested on Klebsiella pneumoniae KPC-119 (assay: percent growth inhibition of drug + antibiotic vs DMSO control; higher = more growth inhibition). Settings: antibiotic (0.125x MIC): colistin; 20 µM.

Compound | percent growth inhibition
Clc1ccc(CCC(Cn2ccnc2)Sc2c(Cl)cccc2Cl)cc1 (stereo unspecified) [Butoconazole nitrate] | 6.76 ± 0.1%
CC(=O)OC[C@H]1O[C@@H]([S-])[C@H](OC(C)=O)[C@@H](OC(C)=O)[C@@H]1OC(C)=O.CCP(CC)CC.[Au+] [Auranofin] | 96.14 ± 0.42%
CO[C@H]1/C=C/O[C@@]2(C)Oc3c(C)c(O)c4c(O)c(c(/C=N/N5CCN(C6CCCC6)CC5)c(O)c4c3C2=O)NC(=O)/C(C)=C\C=C\[C@H](C)[C@H](O)[C@@H](C)[C@@H](O)[C@@H](C)[C@H](OC(C)=O)[C@@H]1C [Rifapentine] | 93.01 ± 0.93%
CN(C)c1ccc(O)c2c1C[C@H]1C[C@H]3[C@H](N(C)C)C(O)=C(C(N)=O)C(=O)[C@@]3(O)C(O)=C1C2=O [Minocycline hydrochloride] | 97.8 ± 1.9%
CCCCOC(=O)c1ccc(N)cc1 [Butamben] | 3.33 ± 3%
CO[C@H]1/C=C/O[C@@]2(C)Oc3c(C)c(O)c4c(c3C2=O)C2=NC3(CCN(CC(C)C)CC3)NC2=C(NC(=O)/C(C)=C\C=C\[C@H](C)[C@H](O)[C@@H](C)[C@@H](O)[C@@H](C)[C@H](OC(C)=O)[C@@H]1C)C4=O [Rifabutin] | 98.1 ± 2.2%
O=C1OCCN1/N=C/c1ccc([N+](=O)[O-])o1 [Furazolidone] | 99.62 ± 0.88%
OCCOCCN1CCN(C2=Nc3ccccc3Sc3ccccc32)CC1 [Quetiapine hemifumarate] | -8.06 ± 1.8%
CCCCCCCCCCCCCCCC[N+](C)(C)CCN(Cc1ccc(OC)cc1)c1ncccn1 [Thonzonium bromide] | 98.2 ± 3.1%
CC[C@H]1OC(=O)[C@H](C)[C@@H](O[C@H]2C[C@@](C)(OC)[C@@H](O)[C@H](C)O2)[C@H](C)[C@@H](O[C@@H]2O[C@H](C)C[C@H](N(C)C)[C@H]2O)[C@](C)(O)C[C@@H](C)CN(C)[C@H](C)[C@@H](O)[C@]1(C)O [Azithromycin] | 98.78 ± 0.7%
O=c1[nH]c(=O)n([C@H]2C[C@H](O)[C@@H](CO)O2)cc1F [Floxuridine] | 98.9 ± 1.5%
